Holding throughout (assay): PBM; 200 nM protein, PBS
Common to all, as to conditions: dsDNA, one strand shown

Assay [1] has as its target HOXB4 (Homo sapiens, UniProt P17483 148-234).
In assay [2] the target is HOXC9 (Homo sapiens, UniProt P31274 178-260, K195R).
Assay [3] addresses HOXB4 (Homo sapiens, UniProt P17483 148-234, V174I).
Assay [4] deals with HOXC9 (Homo sapiens, UniProt P31274 178-260).
The target of assay [5] is HOXC9 (Homo sapiens, UniProt P31274 178-260, R193K).
The target in assay [6] is VAX1 (Homo sapiens, UniProt Q5SQQ9 86-172).
The target in assay [7] is HOXC9 (Homo sapiens, UniProt P31274 178-260, R222W).
Assay [8] addresses VAX1 (Homo sapiens, UniProt Q5SQQ9 86-172, T142I).
The target in assay [9] is VAX1 (Homo sapiens, UniProt Q5SQQ9 86-172, K157R).
The target of assay [10] is PRRX1 (Homo sapiens, UniProt P54821 80-166, F113S).
For assay [11], the target named is PRRX1 (Homo sapiens, UniProt P54821 80-166).
In assay [12] the target is HOXC10 (Homo sapiens, UniProt Q9NYD6 254-340).
Assay [13] deals with HOXC10 (Homo sapiens, UniProt Q9NYD6 254-340, K271E).
Assay [14] addresses PROP1 (Homo sapiens, UniProt O75360 56-141).
Assay [15] addresses PROP1 (Homo sapiens, UniProt O75360 56-141, R99H).
Assay [16] deals with PROP1 (Homo sapiens, UniProt O75360 56-141, F88S).
Assay [17] addresses ALX4 (Homo sapiens, UniProt Q9H161 200-286).
Assay [18] deals with ALX4 (Homo sapiens, UniProt Q9H161 200-286, Q225E).
The target in another assay is T1, NKX2-6 (Homo sapiens, UniProt A6NCS4 118-204, R150C).
T1 sequence: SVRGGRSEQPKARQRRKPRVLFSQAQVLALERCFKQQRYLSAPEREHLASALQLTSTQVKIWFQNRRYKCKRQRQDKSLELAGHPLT

The target of assay [19] is MSX2 (Homo sapiens, UniProt P35548 130-214, R199I).
The target of assay [20] is ALX3 (Homo sapiens, UniProt O95076 139-225, N203Q).
Assay [21] concerns the target MSX2 (Homo sapiens, UniProt P35548 130-214).
Assay [22] concerns the target ALX3 (Homo sapiens, UniProt O95076 139-225).
Assay [23] concerns the target ALX3 (Homo sapiens, UniProt O95076 139-225, L168Q).
Assay [24] addresses ALX3 (Homo sapiens, UniProt O95076 139-225, L168V).
Assay [25] deals with MSX2 (Homo sapiens, UniProt P35548 130-214, F161Y).
For assay [26], the target named is ALX3 (Homo sapiens, UniProt O95076 139-225, N203S).
In assay [27] the target is HOXA2 (Homo sapiens, UniProt O43364 129-215, R185T).
Assay [28] addresses HOXD13 (Homo sapiens, UniProt P35453 263-343, T313R).
The target in assay [29] is HOXA2 (Homo sapiens, UniProt O43364 129-215, R185K).
For assay [30], the target named is HOXD13 (Homo sapiens, UniProt P35453 263-343).
In assay [31] the target is HOXD13 (Homo sapiens, UniProt P35453 263-343, T313A).
Assay [32] deals with HOXA2 (Homo sapiens, UniProt O43364 129-215, Y150S).
Assay [33] addresses HOXA2 (Homo sapiens, UniProt O43364 129-215).

Chain of VAX1 (Homo sapiens, UniProt Q5SQQ9 86-172, K157R) (Q5SQQ9 86-172 K157R): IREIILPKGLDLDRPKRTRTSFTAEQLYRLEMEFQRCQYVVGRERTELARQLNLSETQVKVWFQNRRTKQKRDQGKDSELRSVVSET
Chain of HOXB4 (Homo sapiens, UniProt P17483 148-234, V174I) (P17483 148-234 V174I): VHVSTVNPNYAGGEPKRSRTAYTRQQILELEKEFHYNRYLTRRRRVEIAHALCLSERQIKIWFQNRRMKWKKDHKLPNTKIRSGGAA
Chain of VAX1 (Homo sapiens, UniProt Q5SQQ9 86-172) (Q5SQQ9 86-172): as the sequence (Q5SQQ9 86-172 K157R) above, with R72K counted along it
Chain of VAX1 (Homo sapiens, UniProt Q5SQQ9 86-172, T142I) (Q5SQQ9 86-172 T142I): as the sequence (Q5SQQ9 86-172 K157R) above, with T57I, R72K counted along it
Chain of HOXB4 (Homo sapiens, UniProt P17483 148-234) (P17483 148-234): as the sequence (P17483 148-234 V174I) above, with I27V counted along it
Chain of ALX4 (Homo sapiens, UniProt Q9H161 200-286, Q225E) (Q9H161 200-286 Q225E): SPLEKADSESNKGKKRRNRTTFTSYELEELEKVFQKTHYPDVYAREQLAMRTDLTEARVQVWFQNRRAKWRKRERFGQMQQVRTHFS
Chain of PRRX1 (Homo sapiens, UniProt P54821 80-166, F113S) (P54821 80-166 F113S): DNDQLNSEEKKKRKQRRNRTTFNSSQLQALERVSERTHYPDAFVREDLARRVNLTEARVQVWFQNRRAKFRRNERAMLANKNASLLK
Chain of ALX4 (Homo sapiens, UniProt Q9H161 200-286) (Q9H161 200-286): as the sequence (Q9H161 200-286 Q225E) above, with E26Q counted along it
Chain of PRRX1 (Homo sapiens, UniProt P54821 80-166) (P54821 80-166): as the sequence (P54821 80-166 F113S) above, with S34F counted along it
Chain of HOXC10 (Homo sapiens, UniProt Q9NYD6 254-340, K271E) (Q9NYD6 254-340 K271E): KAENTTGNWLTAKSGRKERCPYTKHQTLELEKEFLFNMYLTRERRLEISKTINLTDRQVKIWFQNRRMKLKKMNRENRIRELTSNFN
Chain of HOXC10 (Homo sapiens, UniProt Q9NYD6 254-340) (Q9NYD6 254-340): as the sequence (Q9NYD6 254-340 K271E) above, with E18K counted along it
Chain of HOXD13 (Homo sapiens, UniProt P35453 263-343, T313R) (P35453 263-343 T313R): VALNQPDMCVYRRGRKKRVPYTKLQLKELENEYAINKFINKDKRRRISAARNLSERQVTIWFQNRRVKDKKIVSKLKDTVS
Chain of HOXA2 (Homo sapiens, UniProt O43364 129-215) (O43364 129-215): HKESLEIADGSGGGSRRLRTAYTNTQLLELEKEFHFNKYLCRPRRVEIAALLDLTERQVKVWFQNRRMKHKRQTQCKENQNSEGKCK
Chain of HOXC9 (Homo sapiens, UniProt P31274 178-260, R222W) (P31274 178-260 R222W): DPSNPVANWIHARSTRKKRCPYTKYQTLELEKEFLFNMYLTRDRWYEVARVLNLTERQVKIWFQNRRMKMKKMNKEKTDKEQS
Chain of HOXA2 (Homo sapiens, UniProt O43364 129-215, Y150S) (O43364 129-215 Y150S): as the sequence (O43364 129-215) above, with Y22S counted along it
Chain of MSX2 (Homo sapiens, UniProt P35548 130-214) (P35548 130-214): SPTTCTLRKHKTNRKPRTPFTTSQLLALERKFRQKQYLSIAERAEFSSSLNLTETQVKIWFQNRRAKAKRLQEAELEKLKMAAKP
Chain of ALX3 (Homo sapiens, UniProt O95076 139-225, N203Q) (O95076 139-225 N203Q): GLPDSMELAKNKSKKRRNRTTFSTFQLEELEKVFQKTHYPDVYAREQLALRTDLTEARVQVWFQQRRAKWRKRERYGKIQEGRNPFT
Chain of HOXD13 (Homo sapiens, UniProt P35453 263-343) (P35453 263-343): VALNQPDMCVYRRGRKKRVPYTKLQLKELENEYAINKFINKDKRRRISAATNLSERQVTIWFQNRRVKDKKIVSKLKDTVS
Chain of HOXC9 (Homo sapiens, UniProt P31274 178-260, R193K) (P31274 178-260 R193K): as the sequence (P31274 178-260 R222W) above, with R16K, W45R counted along it
Chain of PROP1 (Homo sapiens, UniProt O75360 56-141, R99H) (O75360 56-141 R99H): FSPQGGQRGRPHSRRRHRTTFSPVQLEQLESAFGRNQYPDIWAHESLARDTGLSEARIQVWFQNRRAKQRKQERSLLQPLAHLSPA
Chain of HOXD13 (Homo sapiens, UniProt P35453 263-343, T313A) (P35453 263-343 T313A): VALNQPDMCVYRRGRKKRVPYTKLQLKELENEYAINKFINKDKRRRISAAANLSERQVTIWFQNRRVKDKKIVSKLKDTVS
Chain of PROP1 (Homo sapiens, UniProt O75360 56-141, F88S) (O75360 56-141 F88S): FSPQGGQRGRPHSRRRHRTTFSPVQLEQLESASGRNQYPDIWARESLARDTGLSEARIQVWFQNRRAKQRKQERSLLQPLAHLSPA
Chain of PROP1 (Homo sapiens, UniProt O75360 56-141) (O75360 56-141): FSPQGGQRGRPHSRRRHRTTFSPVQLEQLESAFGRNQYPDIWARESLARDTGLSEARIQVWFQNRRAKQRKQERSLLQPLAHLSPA
Chain of ALX3 (Homo sapiens, UniProt O95076 139-225, N203S) (O95076 139-225 N203S): as the sequence (O95076 139-225 N203Q) above, with Q65S counted along it
Chain of ALX3 (Homo sapiens, UniProt O95076 139-225, L168Q) (O95076 139-225 L168Q): as the sequence (O95076 139-225 N203Q) above, with L30Q, Q65N counted along it
Chain of HOXA2 (Homo sapiens, UniProt O43364 129-215, R185T) (O43364 129-215 R185T): as the sequence (O43364 129-215) above, with R57T counted along it
Chain of HOXC9 (Homo sapiens, UniProt P31274 178-260, K195R) (P31274 178-260 K195R): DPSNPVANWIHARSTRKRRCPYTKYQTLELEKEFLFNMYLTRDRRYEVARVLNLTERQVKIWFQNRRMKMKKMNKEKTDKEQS
Chain of MSX2 (Homo sapiens, UniProt P35548 130-214, F161Y) (P35548 130-214 F161Y): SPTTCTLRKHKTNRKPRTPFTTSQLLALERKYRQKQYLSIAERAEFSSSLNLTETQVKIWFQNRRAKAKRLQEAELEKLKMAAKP
Chain of MSX2 (Homo sapiens, UniProt P35548 130-214, R199I) (P35548 130-214 R199I): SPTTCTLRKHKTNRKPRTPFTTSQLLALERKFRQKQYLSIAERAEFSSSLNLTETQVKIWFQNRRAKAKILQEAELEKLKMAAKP
Chain of HOXC9 (Homo sapiens, UniProt P31274 178-260) (P31274 178-260): as the sequence (P31274 178-260 R222W) above, with W45R counted along it
Chain of ALX3 (Homo sapiens, UniProt O95076 139-225, L168V) (O95076 139-225 L168V): as the sequence (O95076 139-225 N203Q) above, with L30V, Q65N counted along it
Chain of ALX3 (Homo sapiens, UniProt O95076 139-225) (O95076 139-225): as the sequence (O95076 139-225 N203Q) above, with Q65N counted along it
Chain of HOXA2 (Homo sapiens, UniProt O43364 129-215, R185K) (O43364 129-215 R185K): as the sequence (O43364 129-215) above, with R57K counted along it

With TCCCAGGA, the binding signal in the assay with HOXB4 [1] is 7.82 upbm affinity estimate (log intensity, higher = more binding, comparable within an allelic series); with HOXC9 [2], 9.51 upbm affinity estimate (log intensity, higher = more binding, comparable within an allelic series); in the assay with HOXB4 [3] it was 7.66 upbm affinity estimate (log intensity, higher = more binding, comparable within an allelic series); with HOXC9 [4] it was 9.58 upbm affinity estimate (log intensity, higher = more binding, comparable within an allelic series); in the assay with HOXC9 [5], 9.57 upbm affinity estimate (log intensity, higher = more binding, comparable within an allelic series); with VAX1 [6], 7.2 upbm affinity estimate (log intensity, higher = more binding, comparable within an allelic series). Also, the binding signal in the assay with HOXC9 [7] was 9.72 upbm affinity estimate (log intensity, higher = more binding, comparable within an allelic series); with VAX1 [8] it was 7.36 upbm affinity estimate (log intensity, higher = more binding, comparable within an allelic series); with VAX1 [9], 7.24 upbm affinity estimate (log intensity, higher = more binding, comparable within an allelic series).

In the case of CAGAAGGC, the binding signal with HOXB4 [1] is 7.78 upbm affinity estimate (log intensity, higher = more binding, comparable within an allelic series); in the assay with HOXB4 [3], 7.7 upbm affinity estimate (log intensity, higher = more binding, comparable within an allelic series).

Regarding GACCGTGC, the binding signal with HOXB4 [1] is 7.54 upbm affinity estimate (log intensity, higher = more binding, comparable within an allelic series); with PRRX1 [10], 9.27 upbm affinity estimate (log intensity, higher = more binding, comparable within an allelic series); with HOXB4 [3], 7.53 upbm affinity estimate (log intensity, higher = more binding, comparable within an allelic series); in the assay with PRRX1 [11], 9.23 upbm affinity estimate (log intensity, higher = more binding, comparable within an allelic series).

As for GCAGGGCC, the binding signal with HOXB4 [1] is 7.4 upbm affinity estimate (log intensity, higher = more binding, comparable within an allelic series); in the assay with HOXC10 [12] it was 10 upbm affinity estimate (log intensity, higher = more binding, comparable within an allelic series); in the assay with HOXB4 [3], 7.46 upbm affinity estimate (log intensity, higher = more binding, comparable within an allelic series); in the assay with HOXC10 [13], 10 upbm affinity estimate (log intensity, higher = more binding, comparable within an allelic series); in the assay with VAX1 [6] it was 6.92 upbm affinity estimate (log intensity, higher = more binding, comparable within an allelic series); with VAX1 [8], 7 upbm affinity estimate (log intensity, higher = more binding, comparable within an allelic series). Also, in the assay with VAX1 [9], the binding signal was 6.86 upbm affinity estimate (log intensity, higher = more binding, comparable within an allelic series).

On to CCAACGGA, for which the binding signal with HOXB4 [1] was 7.78 upbm affinity estimate (log intensity, higher = more binding, comparable within an allelic series); with PRRX1 [10], 9.38 upbm affinity estimate (log intensity, higher = more binding, comparable within an allelic series); in the assay with HOXB4 [3], 7.67 upbm affinity estimate (log intensity, higher = more binding, comparable within an allelic series); in the assay with PROP1 [14] it was 6.62 upbm affinity estimate (log intensity, higher = more binding, comparable within an allelic series); with PROP1 [15], 6.69 upbm affinity estimate (log intensity, higher = more binding, comparable within an allelic series); in the assay with PROP1 [16], 6.66 upbm affinity estimate (log intensity, higher = more binding, comparable within an allelic series). The binding signal with PRRX1 [11] was 9.16 upbm affinity estimate (log intensity, higher = more binding, comparable within an allelic series).

Turning to CTGGAGCC, the binding signal with HOXB4 [1] was 7.25 upbm affinity estimate (log intensity, higher = more binding, comparable within an allelic series); with ALX4 [17], 7.69 upbm affinity estimate (log intensity, higher = more binding, comparable within an allelic series); with ALX4 [18], 8.02 upbm affinity estimate (log intensity, higher = more binding, comparable within an allelic series); in the assay with HOXB4 [3], 7.29 upbm affinity estimate (log intensity, higher = more binding, comparable within an allelic series); in the assay with VAX1 [6], 6.85 upbm affinity estimate (log intensity, higher = more binding, comparable within an allelic series); with VAX1 [8], 6.94 upbm affinity estimate (log intensity, higher = more binding, comparable within an allelic series). The binding signal in the assay with VAX1 [9] was 6.67 upbm affinity estimate (log intensity, higher = more binding, comparable within an allelic series).

With AGACCTAG, the binding signal in the assay with HOXB4 [1] was 7.5 upbm affinity estimate (log intensity, higher = more binding, comparable within an allelic series); in the assay with HOXB4 [3] it was 7.5 upbm affinity estimate (log intensity, higher = more binding, comparable within an allelic series).

Take CCTGTGGA: the binding signal with HOXB4 [1] was 7.33 upbm affinity estimate (log intensity, higher = more binding, comparable within an allelic series); with ALX4 [17], 8.17 upbm affinity estimate (log intensity, higher = more binding, comparable within an allelic series); with ALX4 [18], 8.04 upbm affinity estimate (log intensity, higher = more binding, comparable within an allelic series); with HOXB4 [3], 7.56 upbm affinity estimate (log intensity, higher = more binding, comparable within an allelic series).

With GAGCCGGC, the binding signal in the assay with HOXB4 [1] was 7.56 upbm affinity estimate (log intensity, higher = more binding, comparable within an allelic series); with HOXC10 [12], 10 upbm affinity estimate (log intensity, higher = more binding, comparable within an allelic series); with HOXB4 [3] it was 7.62 upbm affinity estimate (log intensity, higher = more binding, comparable within an allelic series); in the assay with NKX2-6 it was 9.46 upbm affinity estimate (log intensity, higher = more binding, comparable within an allelic series); with MSX2 [19] it was 9.47 upbm affinity estimate (log intensity, higher = more binding, comparable within an allelic series); with ALX3 [20], 7.82 upbm affinity estimate (log intensity, higher = more binding, comparable within an allelic series). Also, the binding signal with HOXC10 [13] is 9.91 upbm affinity estimate (log intensity, higher = more binding, comparable within an allelic series); in the assay with MSX2 [21] it was 9.45 upbm affinity estimate (log intensity, higher = more binding, comparable within an allelic series); in the assay with ALX3 [22], 7.87 upbm affinity estimate (log intensity, higher = more binding, comparable within an allelic series); with ALX3 [23] it was 7.74 upbm affinity estimate (log intensity, higher = more binding, comparable within an allelic series); with ALX3 [24] it was 7.7 upbm affinity estimate (log intensity, higher = more binding, comparable within an allelic series); with MSX2 [25] it was 9.45 upbm affinity estimate (log intensity, higher = more binding, comparable within an allelic series). Also, the binding signal with ALX3 [26] was 7.79 upbm affinity estimate (log intensity, higher = more binding, comparable within an allelic series).

Turning to CGGGGGGA, the binding signal in the assay with HOXB4 [1] is 7.79 upbm affinity estimate (log intensity, higher = more binding, comparable within an allelic series); in the assay with HOXA2 [27], 7.04 upbm affinity estimate (log intensity, higher = more binding, comparable within an allelic series); with HOXB4 [3] it was 7.87 upbm affinity estimate (log intensity, higher = more binding, comparable within an allelic series); with HOXD13 [28] it was 8.99 upbm affinity estimate (log intensity, higher = more binding, comparable within an allelic series); in the assay with HOXA2 [29], 10.1 upbm affinity estimate (log intensity, higher = more binding, comparable within an allelic series); in the assay with HOXD13 [30], 9.17 upbm affinity estimate (log intensity, higher = more binding, comparable within an allelic series). In addition, the binding signal was 9.29 upbm affinity estimate (log intensity, higher = more binding, comparable within an allelic series) in the assay with HOXD13 [31]; 10.3 upbm affinity estimate (log intensity, higher = more binding, comparable within an allelic series) with HOXA2 [32]; 7.09 upbm affinity estimate (log intensity, higher = more binding, comparable within an allelic series) in the assay with HOXA2 [33].

With CCTCACCG, the binding signal with HOXB4 [1] was 7.41 upbm affinity estimate (log intensity, higher = more binding, comparable within an allelic series); in the assay with HOXB4 [3], 7.32 upbm affinity estimate (log intensity, higher = more binding, comparable within an allelic series).

Regarding TGGCATAA, the binding signal with HOXB4 [1] was 10 upbm affinity estimate (log intensity, higher = more binding, comparable within an allelic series); with HOXB4 [3] it was 9.76 upbm affinity estimate (log intensity, higher = more binding, comparable within an allelic series).

Source of the values: article PMC11006913.
